Source: PubChem BioAssay
Most compounds without a hit are left out; they make up all but 19% or so of the library.
TDP1 cell noCPT: qHTS for Inhibitors of human tyrosyl-DNA phosphodiesterase 1 (TDP1): qHTS in cells in absence of CPT. DT40 Tdp1-/- hTDP1 cells, no CPT, ATP luminescence, 48 h. Potency, µM (series often up to 46.2 µM), for the others: at the top dose activity change, negative = growth inhibition, actives largely listed as inhibitors. 420,000 compounds, 15% hits; further: potency means the concentration at half of the fitted maximal effect; nearly all actives have a fitted effect of over 55% in size
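Readout: luminescence from CellTiter-Glo after 30 min in the dark at RT. Cells: DT40 Tdp1-/- with stable hTDP1, 400/well. Exposure: compounds alone, ≥48 hr, 37 °C.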
IL-1B inflam inh: inflammasome signaling inhibition, IL-1 beta readout. THP-1 LPS/ATP IL-1B secretion, AlphaLISA, 16 h; active compounds read low. activity change, % at 57.5 µM. 360,000 compounds, 4.7% hits. AID 743279; in the data active means activity change below about -50%; inconclusive means mostly about -30% to -49%
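THP-1 cells pretreated 1 hr with compounds (up to 57.5 uM final), then stimulated with LPS (250 ng/mL final) plus ATP (1.25 mM final); secreted IL-1B measured by AlphaLISA after 16 hr, decreased signal indicating inhibition.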
HT1080 IDH1KD tx: HT-1080 IDH1 knockdown cell toxicity (counter line); 360,000 compounds, 2% hits; AID 686971; Potency, µM (highest dose often 46.1 µM), for inactives: at the highest dose activity, negative = toxicity, usual class: cytotoxic; HT-1080 IDH1 knockdown viability, ATP luminescence, 48 h;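 further: potency means the concentration at half of the fitted maximal effect; 0% = DMSO wells and -100% = cell-free medium wells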
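Knockdown cells (IDH1KD HT-1080) received compounds 2 h after plating at 750 cells/well and were kept 48 h at 37 °C in 5% FBS RPMI. A CellTiter-Glo luminescence read gave % activity for curve fitting.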
HT1080NT lethal: kills 2HG-producing HT-1080-NT fibrosarcoma cells. HT-1080-NT fibrosarcoma viability, CellTiter-Glo ATP luminescence, 48 h. Potency, µM (highest dose often 46.1 µM), without a hit: at the top dose activity, negative = less viability, usual class: cytotoxic. 360,000 compounds, 1.6% hits. AID 686970;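 further: NT is the 2HG producing partner of a matched IDH1 knockdown line; potency means the concentration at half of the fitted maximal effect; 0% = DMSO-treated cells and -100% = media-only wells without cells; nearly all actives have a fitted effect of over 55% in size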
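HT-1080-NT; 750 cells/well; 5% FBS RPMI; 48 h compound, 37 degrees C; CellTiter-Glo luminescence; curve fitting and curve-class assignment.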
DT40 TDP1 CPT: DT40-hTDP1 cell growth loss with CPT; chicken DT40 Tdp1-/-;hTDP1 cells + 20 nM CPT, ATP luminescence, 48 h; AID 686979; 420,000 compounds, 12% hits; Potency, µM (highest dose often 46.2 µM), without a hit: top-dose activity change, negative = growth inhibition, most hits filed as inhibitors; further: potency means the concentration at half of the fitted maximal effect; nearly all actives have a fitted effect of over 55% in size
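Chicken DT40 Tdp1-/- cells stably complemented with human TDP1 were seeded at 400 cells/well in medium containing 20 nM camptothecin, exposed to pin-transferred compounds, and grown at 37 °C for at least 48 hr. Viability was read as ATP luminescence.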
* = called active by the depositor; i = inactive; ? = inconclusive; . = not tested or not shown; [ ] = another dose, or the depositor's remark. Unless noted, the call rests on the fitted dose curve; in most records, active means well fitted curve in the direction sought with a large enough effect; inconclusive means small, poorly fitted or top-dose-only effect, or another doubt; inactive means no such curve, though single readings can be large; an effect the other way counts as inactive or inconclusive. Unless noted, on the % scale 0 is the no-effect control and ±100 the full control effect.

SMILES | TDP1 cell noCPT | IL-1B inflam inh | HT1080 IDH1KD tx | HT1080NT lethal | DT40 TDP1 CPT
Cc1nn(Cc2ccccc2)c(Cl)c1/C=C1\NC(=S)NC1=O | 4% | -64* | -22% | 0% | ?
CCOC(=O)c1ccccc1NC(=O)N(C(C)C)C1CCN(C(C)=O)CC1 | 15µM* | . | . | . | 15µM*
CCOC(=O)C1=C(CSc2nc3ccccc3s2)NC(=O)NC1c1cc(C)ccc1C (configuration not stated) | 23µM* | ? | -28% | ? | ?
COCCCNC(=S)N/N=C/c1ccc(OC)c(Br)c1 | ? | -28 | -2% | -7% | ?
CC(C)c1cc(C(C)C)c(S(=O)(=O)N2CCNCC2)c(C(C)C)c1 | ? | -81* | ? | ? | ?
COc1cc(C2CC(=O)c3cnc(N)nc3C2)cc(OC)c1OC (configuration not stated) | -18% | 13 | 1% | 4% | -19%
CCc1noc(C)c1C(=O)N1CCN(c2cccc(Cl)c2)CC1 | ? | 9 | 4% | 0% | ?
COC(=O)c1cnn(-c2ccc(C)c(C)c2)c1-n1cccc1 | ? | 10 | -3% | 8% | ?
CCn1cc(C2=NC(C)CO2)c2ccccc21 (configuration not stated) | -27% | -3 | 10µM* | 11µM* | ?
CCOC(=O)c1cc(-c2ccccc2)n(CCC(=O)NCCc2ccc(C)cc2)c1C | 8.2µM* | . | . | . | 15µM*
CC(NC(=O)Nc1ccccc1C(F)(F)F)c1c(-n2cccc2)sc2c1CCCC2 (configuration not stated) | 10µM* | . | . | . | ?
c1ccc2c(c1)nc1n2CCN1CCN1CCCC1 | -1% | 33 | 13% | 6% | -2%
Cn1cc(SCC(=O)N2CCOCC2)c2ccccc21 | -9% | 15 | 16% | -2% | 15%
O=C(NCCc1ccc(Cl)cc1)C(=O)NCC(c1ccco1)S(=O)(=O)c1ccc(Cl)cc1 (configuration not stated) | 13µM* | . | . | . | 16µM*
CC(=O)Oc1ccc(/C(C)=N/N2CCN(Cc3ccc(C)cc3)CC2)cc1 | -11% | 1 | 4% | -1% | -22%
O=C(N/N=C/c1ccc(-c2ccccc2[N+](=O)[O-])o1)[C@H]1C[C@@H]1c1ccccc1 | ? | 4 | 3% | 6% | 16µM*
O=C(CCCc1ccccc1)Nc1ccccc1[N+](=O)[O-] | 21µM* | 4 | -11% | 1% | 10µM*
O=C(CSc1nnc(-c2cccs2)n1CC1CCCO1)N1CCCC1 (configuration not stated) | -14% | 7 | 11% | 22% | 28%
CC(C)c1c(C(=O)N(C)Cc2cccc3ncccc23)cnn1-c1nccc(-c2ccco2)n1 | 15µM* | . | . | . | -9%[9.04 µM]
Clc1ccc(Cn2ncc3c(NCc4ccco4)ncnc32)c(Cl)c1 | ? | 12 | ? | ? | ?
Cc1ccc2c(C(=O)CNc3nncs3)c(C)[nH]c2c1 | -8% | ? | 8% | 14% | -5%
COc1ccc(N2CCN(C(=O)c3ccc(-c4nc(COc5ccccc5)c(C)o4)cc3)CC2)cc1 | -12% | . | . | . | -17%
S=C1NC[C@H](c2ccccc2)N1CC1CCCCC1 | 23µM* | -5 | 7% | -1% | 21µM*
O=C(NCc1ccccc1)C1c2ccccc2Oc2ccccc21 | ? | -7 | 0% | 18% | -14%
CCCS(=O)(=O)c1nc(S(=O)(=O)c2ccc(C)cc2)c(N(CC)CC)s1 | ? | . | . | . | -19%
SMILES | TDP1 cell noCPT | IL-1B inflam inh | HT1080 IDH1KD tx | HT1080NT lethal | DT40 TDP1 CPT
COc1cccc(CNC(=O)c2c(OC)cc(=O)n3c2CCN(C(=O)c2ccoc2C)CC3)c1 | -1% | . | . | . | 10%
CN1CCN(c2nc3cc(N4CCOCC4)ccc3s2)CC1 | ? | 30 | 11% | -1% | 6%
COc1cc(/C=C/C(=O)N2CCN(c3ccccn3)CC2)cc(OC)c1OC | 23µM* | 0 | 6% | 7% | ?
COc1cccc(OC)c1C(=O)Nc1ccc2c(c1)N(C(C)=O)CCC2 | -4% | . | . | . | -2%
CCN(CC(=O)NCCc1ccc(S(N)(=O)=O)cc1)Cc1nc2cc(OC)c(OC)cc2c(=O)[nH]1 | -11% | 20 | -1% | -1% | 1%
COc1ccc(N(CC(=O)N2CCOCC2)S(C)(=O)=O)cc1Cl | 1% | -1 | 11% | -2% | 0%
COc1ccc(CNC(=O)c2noc(C)c2[N+](=O)[O-])cc1 | -25% | 7 | 4% | 5% | ?
COc1ccc(NS(=O)(=O)c2cc3c4c(c2)CCN4C(=O)CC3)cc1OC | ? | 29 | -7% | 4% | ?
COc1ccc(N2CCN(C(=O)Cc3coc4cc(C)ccc34)CC2)cc1 | -9% | 19 | 1% | -1% | 0%
COc1ccccc1C(=O)NC(=O)COC(=O)Cc1ccccc1[N+](=O)[O-] | ? | 16 | 18% | 5% | ?
COc1ccc2cc(C3CC(c4cccs4)=NN3S(C)(=O)=O)c(Cl)nc2c1 (configuration not stated) | ? | -17 | -2% | -1% | 16µM*
Cc1nn(-c2ccccc2)c(C)c1/C=C/C(=O)OCC(=O)NC1CCS(=O)(=O)C1 (configuration not stated) | -6% | 31 | 1% | 17% | 7%
Nc1ccc(Nc2ccccc2N)cc1 | 10µM* | 6 | ? | ? | 5.2µM*
N#Cc1c(-c2ccccc2F)cc(C2CC2)nc1SCC(=O)c1cccs1 | 18µM* | i | 1% | 20% | 18µM*
BrC(=C\c1ccccc1)/C=N/N1CCN(Cc2ccccc2)CC1 | 3.3µM* | -20 | -16% | -5% | 1.8µM*
CCOc1cc(NC(=O)C2CCCCC2)c(OCC)cc1NC(=O)c1ccccn1 | 1.6µM* | 13 | 12% | 6% | 3.7µM*
COc1cccc2c(N/N=C/c3ccc(O)c(O)c3)cc(C)nc12 | -18% | 23 | 5% | 1% | 18%
O=C(Cn1nc(-c2ccccc2)nc(Cc2ccccc2)c1=O)Nc1ccc(Cl)cc1 | -10% | . | . | . | -5%
